# Tau fibril FP = inhibitors of human tau fibril formation; Potency, µM (highest dose often 57.7 µM), inactives show top-dose activity, negative = inhibition, hits mostly inhibitors; AID 1468; K18 P301L tau heparin fibrillization, Alexa594 FP, 6 h; P10636; 0.39% of 280,000 active; note: potency is the fitted concentration of half-maximal effect; nearly all actives have a fitted effect of over 55% in size
# Target sequence (P10636 561-689 P618L limits assumed): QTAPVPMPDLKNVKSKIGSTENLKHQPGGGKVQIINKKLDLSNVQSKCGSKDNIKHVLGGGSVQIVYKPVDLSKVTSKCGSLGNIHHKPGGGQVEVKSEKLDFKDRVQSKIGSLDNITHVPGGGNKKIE
#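 K18 P301L tau (15 uM unlabeled/0.24 uM Alexa 594-labeled, final) + compound + heparin 20 uM final; 100 mM NaOAc pH 7; 6 hr 37 C; ThT 30 uM final added, 1 hr RT; FP ex 555/em 632 nm.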
# TR SRC2 fluor cs = counter-screen for TRb-SRC2 inhibitors: fluorescence interference. TRb/SRC2 Texas Red total fluorescence interference. Potency, µM (titrated, usually from 106 µM), for the others: top-dose fluorescence change, negative = quenching. 0.29% of 280,000 active. AID 1479; active = well fitted curve in either direction with a large enough effect; inconclusive = small, poorly fitted or top-dose-only effect; note: potency is the fitted concentration of half-maximal effect
#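 Flags fluorescent or light-absorbing compounds by total fluorescence, S + 2P, at 555 nm excitation and 632 nm emission. Mixture: 20 nM Texas Red SRC2 peptide, 0.6 uM human TRb LBD, 1 uM T3, 5% DMSO; compound exposure 5 h at ambient temperature.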
# Tau fibril ThT = tau fibrillization inhibition (ThT binding). P10636. recombinant tau K18 P301L, heparin-induced fibrillization, ThT fluorescence. Potency, µM (titrated, usually from 57.4 µM), for the others: top-dose activity, negative = inhibition, hits mostly inhibitors. 2.1% of 270,000 active. AID 1460; note: potency is the fitted concentration of half-maximal effect; nearly all actives have a fitted effect of over 55% in size
#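 Fibril formation assay: tau K18 P301L at 15 uM with trace Alexa 594 label, heparin inducer 20 uM, pH 7 sodium acetate buffer, 37 C for 6 hr; endpoint ThT signal.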
# Tau fluor counter = counter-screen for tau fibril formation inhibitors. tau K18 P301L (four-repeat tau fragment) Alexa594 fluorescence, heparin fibrillization. Potency, µM (top dose mostly 57.7 µM), for inactives: at the highest dose activity change, negative = decrease. 0.93% of 280,000 active; note: potency is the fitted concentration of half-maximal effect; nearly all actives have a fitted effect of over 55% in size
#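 Human K18 P301L tau (15 uM unlabeled plus 0.24 uM Alexa 594-labeled, final) in 100 mM sodium acetate pH 7 was mixed with compound and 20 uM heparin and incubated 6 hr at 37 C.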
# TRb-SRC2 inh = inhibitors of human thyroid hormone receptor beta-SRC2 interaction; Potency, µM (highest dose often 106 µM), for inactives: top-dose activity change, negative = inhibition, most hits filed as inhibitors; P10828; 0.065% of 280,000 active; AID 1469; TRbeta-SRC2 peptide binding, fluorescence polarization; receptor liganded with 1 µM T3;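 note: potency is the fitted concentration of half-maximal effect; plate controls were bound peptide for no effect and peptide without receptor for full effect; nearly all actives have a fitted effect of over 50% in size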
# Target sequence (P10828 whole entry, looked up): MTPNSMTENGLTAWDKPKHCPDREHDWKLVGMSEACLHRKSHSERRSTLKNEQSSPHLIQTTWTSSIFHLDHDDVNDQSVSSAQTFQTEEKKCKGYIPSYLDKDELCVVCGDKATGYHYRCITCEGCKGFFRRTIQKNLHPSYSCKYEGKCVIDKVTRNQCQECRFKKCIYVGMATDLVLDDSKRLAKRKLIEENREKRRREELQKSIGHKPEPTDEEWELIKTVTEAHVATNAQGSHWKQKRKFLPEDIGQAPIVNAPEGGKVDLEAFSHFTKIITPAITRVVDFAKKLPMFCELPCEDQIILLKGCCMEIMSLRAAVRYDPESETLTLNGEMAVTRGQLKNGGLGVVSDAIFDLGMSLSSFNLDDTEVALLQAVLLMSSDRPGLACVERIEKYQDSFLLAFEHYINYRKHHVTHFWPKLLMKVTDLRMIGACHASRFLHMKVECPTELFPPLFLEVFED
#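 Fluorescence polarization of 20 nM Texas Red SRC2 peptide (20-aa NR interaction domain) bound to 0.6 uM human TRb ligand-binding domain, with 1 uM T3, after 5 hr at ambient temperature; inhibition seen as decreased polarization.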
# PNC assembly inh = inhibitors of perinucleolar compartment assembly. PC3M PTB-GFP, PNC prevalence imaging, 16 h; hits give low values. activity change (PNC), negative = inhibition, % at 10 µM. 3.1% of 140,000 active;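 active = readout at or below -70, meaning at least 70% loss of cells showing the perinucleolar compartment, a nuclear body marking cancer cells; inconclusive = readout between -30 and a set limit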;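 note: plate controls were DMSO wells for no effect and camptothecin positive control wells for full effect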
#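 Read-out is percentage of cells bearing a perinucleolar compartment, from automated 20x imaging of fixed, Hoechst-stained PC3M PTB-GFP cells. Cells were seeded 4 h, then exposed 16 h to compound (23 nl of library stock) in duplicate plates.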
# The depositor's hits bear a star; u = inconclusive; x = no result shown; [ ] = dose if it differs, or a comment. Compounds with a hit are over-represented: about 4.6% of the library has one in this group of screens. Unless noted, calls come from the whole dose curve; as a rule, active = well fitted curve in the direction sought with a large enough effect; inconclusive = small, poorly fitted or top-dose-only effect, or another doubt; inactive = no such curve, though single readings can be large; an effect the other way counts as inactive or inconclusive. Unless noted, % is set by controls: 0 for no effect and ±100 for the full control effect.
SMILES,Tau fibril FP,TR SRC2 fluor cs,Tau fibril ThT,Tau fluor counter,TRb-SRC2 inh,PNC assembly inh
CCOc1ccc(Cc2c(O)[nH]c(=O)[nH]c2=O)cc1,25µM*,1%,28µM*,-14%,-20%,-22
CCC(C)n1c(O)c(/C=N/NC(=O)c2ccncc2)c(=O)[nH]c1=S (centres undefined),0%,-6%,u,-17%,5%,23
O=C1NC(=O)C(=Cc2ccc(-c3ccccc3[N+](=O)[O-])o2)C(=O)N1,1%,-7%,x,-7%,4%,x
Cc1ccc2nc3sc(=O)sc3nc2c1,x,-3%,x,x,-6%,x
Cc1cc(OC(=O)CCNC(=O)OC(C)(C)C)c2c3c(c(=O)oc2c1)CCC3,-1%,-1%,u,-6%,-5%,-109*
O=c1[nH]c(=S)n(-c2ccc(Br)cc2)c(O)c1C=Nc1ccc(N2CCOCC2)cc1,3%,3%,25µM*,-22%,-9%,3
COC(C)(C)C,x,0%,x,x,0%,x
N/C(=N\N=C/c1ccc(-c2ccc(O)c(C(=O)O)c2)o1)N[N+](=O)[O-],-4%,u,4.5µM*,u,1%,-24
Nc1c2c(nc3sc4c(c13)CCCCC4)CCCC2,7%,-2%,u,-24%,0%,-113*
O=c1[nH]c(=S)[nH]c(O)c1N=Nc1ccc2c(c1)OCO2,8%,-1%,4µM*,-11%,7%,x
CC1=C(O)C(=O)[C@H]2O[C@@H]2C1=O,4µM*,-4%,2µM*,u,-2%,x
Cc1ccccc1-n1c(O)c(C=Nc2ccc(N(C)C)cc2)c(=O)[nH]c1=O,u,13%,28µM*,u,-29%,-29
N#CCCCCC#N,x,-2%,x,x,-3%,x
C=C1C2C[C@H](O)C(C)(C)[C@@]2(O)[C@H](O)C[C@]23C[C@@](C)(O)[C@H](CC[C@H]12)[C@H]3OC(C)=O (some centres undefined),2%,-10%,3%,-4%,-1%,23
CN1CCN(c2ccc(C=O)cc2)CC1,3%,1%,0%,-3%,2%,u
COc1ccc(N2C(=O)NC(=O)/C(=C\c3ccccc3[N+](=O)[O-])C2=O)cc1,-10%,-1%,u,-27%,-4%,x
C/C(=N\N1CCCCCC1)c1c(O)n(-c2ccccc2)c(=O)[nH]c1=O,1%,-2%[53 µM],7%,9%,3%[53 µM],u
O=c1c(O)c(-c2ccc(O)c(O)c2)oc2cc(O)cc(O)c12,u,u,13µM*,10µM*[quencher],6%,x
CC(C)Oc1cccnc1N(C)C1CCN(Cc2ccccc2)CC1,3%,1%,4%,-1%,-15%,x
CCN(CC)c1ncnc2c1ncn2[C@@H]1O[C@@H](COP(=O)(O)OP(=O)(O)C(Br)(Br)P(=O)(O)O)[C@H](O)[C@H]1O,3%,-5%,1%,0%,1%,x
CC1(C)Cc2cccc(O)c2O1,x,-2%[201 µM],x,x,3%[201 µM],x
CN(C)c1ccc(C=C2C(=O)NC(=S)NC2=O)cc1[N+](=O)[O-],u,0%,32µM*,u,3%,x
O=c1[nH]c(=S)n(C2CC2)c(O)c1/C=N/Nc1cccc2ccccc12,u,-1%,11µM*,u,-1%,16
CCN1CCN(c2ccc(N)cc2)CC1,u,1%,25µM*,u,-8%,x
COc1cc2c(cc1O)-c1c(O)c(OC)cc3c1[C@H](C2)N(C)CC3,u,-4%,28µM*,u,-6%,x
SMILES,Tau fibril FP,TR SRC2 fluor cs,Tau fibril ThT,Tau fluor counter,TRb-SRC2 inh,PNC assembly inh
CCC(C)n1c(O)c(C=NCCc2ccccc2)c(=O)[nH]c1=S (centres undefined),4%,0%,-13%,-25%,-1%,x
CSc1nnc([C@@H](N)Cc2ccccc2)o1,5%,-2%,1%,7%,-8%,u
CCCC1C(C#N)=C(N)Oc2c1c(=O)oc1ccccc21 (centres undefined),-5%,0%,-12%,-15%,11%,-98*
CC(C)c1cc2c(c(O)c1O)[C@]1(C(=O)O)CCCC(C)(C)C1CC2 (some centres undefined),u,-2%,28µM*,u,3%,x
CCCCCc1cc(O)cc(O)c1,x,0%,x,x,5%,x
O=c1[nH]c(=O)n(CCC2=CCCCC2)c(O)c1/C=N/Nc1ccccc1,5%,7%,11%,8%,5%,-27
O=[N+]([O-])c1ccc(N2CCCCC2)c2ncccc12,-15%,-1%,16µM*,u,12%,x
O=C(CN1CCCCC1)c1ccccc1F,-13%,-2%,-7%,-7%,-10%,x
CC12CC(c3ccccc3O1)C(C(=O)OCc1ccccc1)C(=O)N2 (centres undefined),9%,0%,5%,3%,9%,-119*
OCCCc1ccc(O)c(O)c1,-9%,-3%,u,-10%,-3%,x
Cc1cccc2sc(NC(=O)c3cccn(Cc4ccccc4)c3=O)nc12,u,0%,-14%,-24%,-4%,x
COc1cc2c(cc1OC)-c1c(OC)c(OC)c(OC)c3ccnc(c13)C2=O,-2%,-2%,10µM*,-26%,2%,-101*
CN1C(=O)C(Cc2c[nH]c3ccccc23)C(=O)N(C)C1=O,u,-7%,22µM*,-28%,-2%,-19
CC(C)[C@@]1(NC(=O)[C@H]2CC3c4cccc5[nH]cc(c45)C[C@H]3N(C)C2)O[C@@]2(O)C3CCCN3C(=O)[C@@H](Cc3ccccc3)N2C1=O (some centres undefined),u,-3%,u,2.5µM*[quencher],10%,x
O=c1[nH]c(=S)[nH]c(O)c1N=Nc1cccc(S(=O)(=O)N2CCOCC2)c1,-2%,-7%,u,-5%,-1%,x
COc1cccc(-n2c(=S)[nH]c3ccccc3c2=O)c1,2%,-1%,0%,5%,-3%,x
